Compounds without any hit were thinned out: in the full panel of roughly 83,000, 20% have a hit.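 Method: cells in 96-well plates; compound added at one concentration; 48 h incubation; percent growth measured; values under 10 scored active.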 Activity calls are given as the source filed them.
Assays:
Test in all cases: NCI-60 one-dose screen, 48 h (100 = growth as untreated, 0 = no growth, -100 = all killed)
Conditions in all cases: 10 µM unless noted
DU-145 prostate = tested on: DU-145 prostate
K-562 leukemia = tested on: K-562 leukemia
MALME-3M melanoma = tested on: MALME-3M melanoma
MDA-MB-231 breast = tested on: MDA-MB-231 breast
RXF 393 renal = tested on: RXF 393 renal
SF-268 CNS = tested on: SF-268 CNS
SF-295 CNS = tested on: SF-295 CNS
SF-539 CNS = tested on: SF-539 CNS
UACC-257 melanoma = tested on: UACC-257 melanoma
M14 melanoma = tested on: M14 melanoma
HCT-15 colon = tested on: HCT-15 colon
HT29 colon = tested on: HT29 colon
SNB-75 CNS = tested on: SNB-75 CNS
SNB-19 CNS = tested on: SNB-19 CNS
U251 CNS = tested on: U251 CNS
PC-3 prostate = tested on: PC-3 prostate
SK-MEL-5 melanoma = tested on: SK-MEL-5 melanoma
UACC-62 melanoma = tested on: UACC-62 melanoma
LOX IMVI melanoma = tested on: LOX IMVI melanoma
SK-MEL-28 melanoma = tested on: SK-MEL-28 melanoma

Measured: growth

O=C(Nc1cccc2c(O)c(N=Nc3ccc(S(=O)(=O)Nc4nccs4)cc3)cc(N=Nc3ccc(S(=O)(=O)Nc4nccs4)cc3)c12)C(Cl)Cl
inactive: DU-145 prostate 33.8% | K-562 leukemia 143% | MALME-3M melanoma 138% | MDA-MB-231 breast 92.3% | RXF 393 renal 71.2% | SF-268 CNS 66.2% | SF-295 CNS 78.2% | SF-539 CNS 86.6% | UACC-257 melanoma 80.6% | M14 melanoma 110% | HCT-15 colon 60.2% | HT29 colon 62.8% | SNB-75 CNS 83% | SNB-19 CNS 73.6% | U251 CNS 63.1% | PC-3 prostate 15.7% | SK-MEL-5 melanoma 85.2% | UACC-62 melanoma 89% | LOX IMVI melanoma 66.7% | SK-MEL-28 melanoma 82.9%

COc1ccc2c(c1)[nH]c(=O)c1c3cccnc3cn21
inactive: K-562 leukemia 17.4% | MALME-3M melanoma 62.6% | MDA-MB-231 breast 28.9% | RXF 393 renal 37% | SF-268 CNS 27.3% | UACC-257 melanoma 64.5% | M14 melanoma 16.2% | HCT-15 colon 13.7% | SNB-75 CNS 40.5% | SNB-19 CNS 32.7% | U251 CNS 15.6% | PC-3 prostate 22% | UACC-62 melanoma 16.5% | LOX IMVI melanoma 33.1% | SK-MEL-28 melanoma 70.8%
active: DU-145 prostate 9.39% | SF-295 CNS -6.51% | SF-539 CNS 8.85% | HT29 colon 8.6% | SK-MEL-5 melanoma -33.6%

CCCCNC(=O)Oc1ccc2c(=O)c3sc4c(=O)c5ccccc5c(=O)c4c3c(=O)c2c1
active: DU-145 prostate -98.5% | K-562 leukemia -34.3% | MALME-3M melanoma -98% | MDA-MB-231 breast -22.2% | RXF 393 renal -87.1% | SF-268 CNS -48.1% | SF-295 CNS -98.1% | SF-539 CNS -96.6% | UACC-257 melanoma -95.7% | M14 melanoma -77.6% | HCT-15 colon -84% | HT29 colon -41.6% | SNB-75 CNS -98.3% | SNB-19 CNS -93.6% | U251 CNS -73% | PC-3 prostate -15.5% | SK-MEL-5 melanoma -96.9% | UACC-62 melanoma -75% | LOX IMVI melanoma -72.9% | SK-MEL-28 melanoma -73.3%

CC1(C)CC(=O)C2=C(C1)N(c1ccc(OC(F)(F)F)cc1)C(N)=C(C#N)C2c1ccc(Cl)cc1 (stereo not given)
inactive: DU-145 prostate 91.3% | K-562 leukemia 86.5% | MALME-3M melanoma 85% | MDA-MB-231 breast 80.8% | RXF 393 renal 66.7% | SF-268 CNS 74.3% | SF-295 CNS 81.6% | SF-539 CNS 82.2% | UACC-257 melanoma 84.1% | M14 melanoma 93.7% | HCT-15 colon 97.1% | HT29 colon 87.2% | SNB-75 CNS 52.6% | SNB-19 CNS 57.4% | U251 CNS 56.2% | PC-3 prostate 76.8% | SK-MEL-5 melanoma 93.8% | UACC-62 melanoma 85.5% | LOX IMVI melanoma 86% | SK-MEL-28 melanoma 96.2%

Cc1c(Cl)cc(-n2c(=O)c3ccccc3c3ccccc3c2=O)cc1Cl
inactive: DU-145 prostate 121% | K-562 leukemia 106% | MALME-3M melanoma 90.5% | MDA-MB-231 breast 84.2% | RXF 393 renal 123% | SF-268 CNS 105% | SF-295 CNS 102% | SF-539 CNS 110% | UACC-257 melanoma 104% | M14 melanoma 93% | HCT-15 colon 110% | HT29 colon 103% | SNB-75 CNS 89.9% | SNB-19 CNS 104% | U251 CNS 102% | PC-3 prostate 82% | SK-MEL-5 melanoma 107% | UACC-62 melanoma 92.6% | LOX IMVI melanoma 95.2% | SK-MEL-28 melanoma 117%

CNC(=O)c1cc(Oc2ccc3nc(Nc4ccc(Cl)c(C(F)(F)F)c4)ccc3c2)ccn1
inactive: DU-145 prostate 75.7% | K-562 leukemia 40.4% | MALME-3M melanoma 82.9% | MDA-MB-231 breast 77.8% | RXF 393 renal 74.6% | SF-268 CNS 66.5% | SF-295 CNS 66% | SF-539 CNS 84.8% | UACC-257 melanoma 46.8% | M14 melanoma 48.2% | HCT-15 colon 41.2% | HT29 colon 39.6% | SNB-75 CNS 82.7% | SNB-19 CNS 77% | U251 CNS 56.8% | PC-3 prostate 21.7% | SK-MEL-5 melanoma 60.5% | UACC-62 melanoma 47.3% | LOX IMVI melanoma 60.8% | SK-MEL-28 melanoma 68.6%

COc1ccc(C(=O)/C=C/c2c(C(F)(F)F)nc3sccn23)cc1OC
active: DU-145 prostate -24.6% | K-562 leukemia -15.1% | SF-295 CNS -9.31% | SF-539 CNS -5.52% | LOX IMVI melanoma 5.55%
inactive: MALME-3M melanoma 71.4% | MDA-MB-231 breast 36.8% | RXF 393 renal 39.1% | SF-268 CNS 15.4% | UACC-257 melanoma 56.8% | M14 melanoma 28.5% | HCT-15 colon 24.6% | HT29 colon 12.3% | SNB-75 CNS 14.3% | SNB-19 CNS 33% | U251 CNS 15.1% | PC-3 prostate 53.3% | SK-MEL-5 melanoma 31.7% | UACC-62 melanoma 20.6% | SK-MEL-28 melanoma 52.7%

O=c1[nH]c2ccccc2n1C1CCN(CCOc2ccccc2)CC1
inactive: DU-145 prostate 73.4% | K-562 leukemia 11.4% | MALME-3M melanoma 99.9% | MDA-MB-231 breast 91.3% | RXF 393 renal 28% | SF-268 CNS 92.8% | SF-295 CNS 76.9% | SF-539 CNS 106% | UACC-257 melanoma 95.1% | M14 melanoma 97% | HCT-15 colon 85.1% | HT29 colon 99.4% | SNB-75 CNS 80.5% | SNB-19 CNS 93.3% | U251 CNS 88.9% | PC-3 prostate 58.9% | SK-MEL-5 melanoma 95.6% | UACC-62 melanoma 86% | LOX IMVI melanoma 95.2% | SK-MEL-28 melanoma 102%

Source: PubChem BioAssay (NCI)
